FBW7 activator: FBW7 E3 ligase activators, primary screen, biochemical, AlphaScreen, human | 650,000 compounds, 0.13% hits | AID 1259310, 2017 | AlphaScreen FBW7–phospho-cyclin E peptide binding, activator screen | normalized activity (activation), % at 26.1 µM; in the data active = normalized activity above about 1.9%;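 also: purified mutant Fbw7 with reduced substrate affinity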
TEAD-YAP block: TEAD-YAP interaction inhibition, primary screen, TEAD-YAP interaction inhibitor project, luminescence, HEK-TIYL cells | TEAD-Gal4/YAP UAS-luciferase luminescence | inhibition, % at 9.12 µM | 640,000 compounds, 1.4% hits; in the data active = inhibition above about 32%;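 also: 0% = median of test compound wells and 100% = reference inhibitor wells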
GPR151 activ: activators of human GPR151, primary screen, cell-based, PathHunter beta-arrestin, luminescence; PathHunter beta-arrestin GPR151 cells; 650,000 compounds, 1% hits; AID 1508602, 2020; activation, % at 11.2 µM; in the data active = activation above about 4.9%;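 also: 0% = median of compound wells and 100% = cells with positive control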
Target sequence (Q8TDV0 whole entry, looked up): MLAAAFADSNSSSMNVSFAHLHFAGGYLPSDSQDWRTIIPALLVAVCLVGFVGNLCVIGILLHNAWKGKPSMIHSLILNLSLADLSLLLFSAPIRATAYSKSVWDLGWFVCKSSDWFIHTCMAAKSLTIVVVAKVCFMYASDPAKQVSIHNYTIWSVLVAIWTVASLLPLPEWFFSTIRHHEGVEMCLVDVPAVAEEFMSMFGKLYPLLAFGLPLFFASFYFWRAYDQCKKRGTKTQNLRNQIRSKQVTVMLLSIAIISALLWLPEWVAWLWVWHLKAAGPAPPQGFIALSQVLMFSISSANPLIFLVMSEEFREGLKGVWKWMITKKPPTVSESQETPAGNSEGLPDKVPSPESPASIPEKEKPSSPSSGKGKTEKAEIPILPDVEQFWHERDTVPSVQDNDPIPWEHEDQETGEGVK
MITF primary: MITF inhibitors, primary screen, biochemical, AlphaScreen, human. Microphthalmia-associated transcription factor (Homo sapiens), O75030. AlphaScreen MITF homodimerization, bead proximity signal. inhibition, % at 2.6 µM. 650,000 compounds, 0.91% hits; in the data active = inhibition above about 50%;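 also: 0% = vehicle wells with protein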
* marks the source's active call; other numbers are inactive results. In the library only some 3.5% were active in any assay of this set; here they are far more common.

What do the screens show for `CC(=O)OC[C@@]1(O)CC23CC[C@@H]4c5ccoc5CC[C@@]4(C)[C@@H]2CC[C@@H]1C3`?
FBW7 activator: 0; TEAD-YAP block: 4; GPR151 activ: 2; MITF primary: 6

How did COc1ccccc1Cn1c(SCC(=O)Nc2ccc(N(C)C)cc2)nc2ccc(Br)cc2c1=O do in these assays?
FBW7 activator: 0; TEAD-YAP block: 3; GPR151 activ: 0; MITF primary: 15

Results for O=C(Nc1cccnc1)c1cccc(OCc2ccccc2)c1[N+](=O)[O-] ?
FBW7 activator: 0; TEAD-YAP block: -20; GPR151 activ: -3; MITF primary: 12

Results for c1ccc2c(OCCCCN3CCOCC3)cccc2c1 ?
FBW7 activator: 0; TEAD-YAP block: -19; GPR151 activ: -1; MITF primary: 27

What do the screens show for `O=C1C(C=Nc2ccc3c(c2)CCC3)=C(O)c2ccccc21`?
FBW7 activator: 0; TEAD-YAP block: 49*; GPR151 activ: 0; MITF primary: 2

Results for Cc1ccc(NC(=O)c2ccc([N+](=O)[O-])cc2Cl)c(C)c1 ?
FBW7 activator: 0; TEAD-YAP block: -31; GPR151 activ: -1; MITF primary: 3

How did Cc1ccc(OCC(=O)Oc2cccc(NC(=O)c3ccccc3Cl)c2)cc1C do in these assays?
FBW7 activator: 0; TEAD-YAP block: 61*; GPR151 activ: 0; MITF primary: 3

What do the screens show for `COc1ccc(Cl)cc1-n1cnc2cc(C(=O)NCC(OC)OC)ccc21`?
FBW7 activator: 0; TEAD-YAP block: -3; GPR151 activ: -1; MITF primary: -2

Results for O=C1CCCN1CCCNc1nc(NCCN2CCOCC2)c2ncn(-c3ccsc3)c2n1 ?
FBW7 activator: 0; TEAD-YAP block: 43*; GPR151 activ: 0; MITF primary: 16

What do the screens show for `COc1ccc(S(=O)(=O)NNC(=O)C(O)(c2ccccc2)c2ccccc2)cc1`?
FBW7 activator: 0; TEAD-YAP block: 13; GPR151 activ: 0; MITF primary: -1

What do the screens show for `COc1ccc(NC(=O)Nc2cc(C)ccn2)c(OC)c1`?
FBW7 activator: 0; TEAD-YAP block: -35; GPR151 activ: -2; MITF primary: -10

How did CCOCCCNC(=O)CCc1c(C)n(CC)c2cc(-c3ccccc3OC)nn2c1=O do in these assays?
FBW7 activator: 0; TEAD-YAP block: 16; GPR151 activ: -1; MITF primary: -1

Results for COC(=O)Nc1nc2ccc(C(=O)c3ccccc3)cc2[nH]1 ?
FBW7 activator: 1; TEAD-YAP block: 33*; GPR151 activ: 3; MITF primary: -5

How did N#C/C(=C/c1ccc(-c2ccc([N+](=O)[O-])cc2)o1)C(N)=O do in these assays?
FBW7 activator: 2.4*; TEAD-YAP block: 15; GPR151 activ: 0; MITF primary: 12

What do the screens show for `Cc1ccc(-n2nnc3c(=O)n(CC(=O)Nc4ccc(Br)cc4)cnc32)cc1`?
FBW7 activator: 0; TEAD-YAP block: 4; GPR151 activ: 1; MITF primary: -4

What do the screens show for `O=[N+]([O-])c1cccc(N/N=C/c2ccc([N+](=O)[O-])s2)c1`?
FBW7 activator: 0; TEAD-YAP block: 39*; GPR151 activ: -1; MITF primary: 0

How did O=C(Nc1noc2ccccc12)c1ccc(F)cc1 do in these assays?
FBW7 activator: 0; TEAD-YAP block: 44*; GPR151 activ: -12; MITF primary: -7

How did N[C@@H](Cc1ccccc1)c1nc2ccc(-c3cn[nH]c3)cc2c(=O)[nH]1 do in these assays?
FBW7 activator: -1; TEAD-YAP block: 75*; GPR151 activ: 4; MITF primary: 14

Results for COc1ccc(NCC(O)Cn2c3ccccc3c3ccccc32)cc1 (stereo unspecified) ?
FBW7 activator: 0; TEAD-YAP block: 51*; GPR151 activ: -1; MITF primary: 13

How did COCCCNc1nc2ccc(C)cc2n2cnnc12 do in these assays?
FBW7 activator: 0; TEAD-YAP block: 11; GPR151 activ: 1; MITF primary: 0

Results for COc1ccccc1N1C(=O)CC(S/C(N)=N/N=C(\C)c2ccc(O)cc2)C1=O (stereo unspecified) ?
FBW7 activator: 0; TEAD-YAP block: -7; GPR151 activ: 0; MITF primary: 82*

Results for O=C(O)COc1ccc(/C=C/c2nc3ccccc3s2)cc1 ?
FBW7 activator: 0; TEAD-YAP block: 72*; GPR151 activ: -8; MITF primary: -3

What do the screens show for `Cc1ncc(CO)c(/C=N/NC(=O)c2cc3c(s2)CCCC3)c1O`?
FBW7 activator: -1; TEAD-YAP block: 40*; GPR151 activ: -1; MITF primary: 29

How did COC(=O)C(C#N)C(=O)c1ccc(F)cc1 (stereo unspecified) do in these assays?
FBW7 activator: 0; TEAD-YAP block: 2; GPR151 activ: 2; MITF primary: 2

What do the screens show for `Cc1ccc(S(=O)(=O)Nc2ccccc2C(=O)Nc2nccs2)cc1`?
FBW7 activator: 0; TEAD-YAP block: 39*; GPR151 activ: 0; MITF primary: 21

What do the screens show for `CC(O)CC(=O)NNC(=S)Nc1ccc(Cl)c(Cl)c1` (stereo unspecified)?
FBW7 activator: 0; TEAD-YAP block: 3; GPR151 activ: 0; MITF primary: -1

How did Cc1ccc(/C=C2/SC(=S)N(Cc3cccnc3)C2=O)cc1 do in these assays?
FBW7 activator: 0; TEAD-YAP block: 4; GPR151 activ: 0; MITF primary: 2

How did CCOC(=O)c1c(-c2ccco2)csc1NC(=O)CN1CCN(C)CC1 do in these assays?
FBW7 activator: 0; TEAD-YAP block: -2; GPR151 activ: -1; MITF primary: 16

How did COc1ccccc1/C=C1\C(=O)ON=C1c1ccccc1 do in these assays?
FBW7 activator: 0; TEAD-YAP block: -73; GPR151 activ: 1; MITF primary: 70*

How did CC(=O)NC1=NN(C(C)=O)C(C)(c2ccc(F)cc2)S1 (stereo unspecified) do in these assays?
FBW7 activator: 1; TEAD-YAP block: 37*; GPR151 activ: 0; MITF primary: 11

How did CC1=C([N+](=O)[O-])CS(=O)(=O)/C1=C\c1ccccc1 do in these assays?
FBW7 activator: 0; TEAD-YAP block: -7; GPR151 activ: 1; MITF primary: 2

What do the screens show for `COc1cccc(CNC(=O)Nc2nc3ccc(-c4cn[nH]c4)cc3s2)c1`?
FBW7 activator: 0; TEAD-YAP block: 96*; GPR151 activ: 0; MITF primary: 4

Results for COc1cc(NC(=O)c2cccc(N3CCN(Cc4ccc5c(c4)OCO5)CC3)n2)cc(OC)c1OC ?
FBW7 activator: 0; TEAD-YAP block: 37*; GPR151 activ: 2; MITF primary: 5

How did O=C(Nc1ccccc1NC(=O)c1cccs1)c1cc2ccccc2o1 do in these assays?
FBW7 activator: 0; TEAD-YAP block: -6; GPR151 activ: -1; MITF primary: 2

Bioassay records from PubChem.
